Experimental data: PubChem BioAssay (Tox21)
Inconclusive results are not listed. Entries that show only a call come without a potency. Active and inactive are the calls of the source. Calls come from the whole dose curve; as a rule, active = well fitted cell-killing curve with a large enough effect in the repeat runs; inconclusive = weak or mixed curves; inactive = flat fitted curve, though single readings scatter.

test: qHTS RealTime-Glo MT Cell Viability Assay in HepG2 cells - 32 hour (AID 1224877); conditions: RealTime-Glo luminescence; series mostly up to 76.8 µM; note: nearly all actives have a fitted effect of over 55% in size
Excerpt: U.S. Tox21 Program National Center for Advancing Translational Sciences [NCATS] NIH Chemical Genomics Center [NCGC] U.S. Environmental Protection Agency [EPA] National Institutes of Environmental Health Sciences [NIEHS] National Toxicology Program [NTP] U.S. Food and Drug Administration [FDA] Tox21 Assay Overview: Measure of cell viability is critical in the cell-base assay. Analysis of cell viability is necessary for the characterization of cell responses to cytotoxic drugs and environmental stress. A RealTime-Glo MT Cell Viability Assay to monitor cell viability in real time of continues cell culture during 40 hours of compound treatment was used to screen Tox21 10K library compounds in HepG2 cells. The RealTime-Glo MT Cell Viability Assay is a nonlytic, homogeneous, bioluminescent method to measure cell viability in real time using a simple, plate-based method. The assay involves adding NanoLuc luciferase and a cell-permeant prosubstrate to cells in culture. Viable cells reduce the proprietary prosubstrate to generate a substrate for NanoLuc luciferase. This substrate diffuses from cells into the surrounding culture medium, where it is rapidly used by the NanoLuc Enzyme to produce a luminescent signal. The signal correlates with the number of viable cells, making the assay well suited for cytotoxicity studies.
Tox21 Assay Protocol Summary: The mixture of HepG2 cell suspension and reagents were dispensed at 600cells/6 ul/well in 1536-well tissue culture treated black solid bottom plates using a Multidrop dispenser. After the assay plates were incubated at a 37 C/5% CO2 incubator for 5 hours, 23 nL of compounds dissolved in DMSO, positive and negative controls was transferred to the assay plate by a pintool work station. The plates were incubated at 37 C for 40 hours. The luminescence intensity were measured at 0h, 8h, 16h, 24h, 32h and 40h time points using ViewLux plate reader during compound treatment.

SMILES	Potency	activity change, negative = cytotoxic
CO/N=C(/C(=O)N[C@@H]1C(=O)N2C(C(=O)OCOC(=O)C(C)(C)C)=C(C)CS[C@H]12)c1csc(N)n1	inactive	
CC/C=C\CCOC(C)=O	inactive	
CCCCOCCOCCOCc1cc2c(cc1CCC)OCO2	inactive	
FC(F)OC(Cl)C(F)(F)F (stereo not given)	inactive	
COC(C)(C)CCCC(C)CC=O (stereo not given)	inactive	
CCCc1cc(C(N)=S)ccn1	inactive	
CCCCCCCCCCCCCCCCC	inactive	
CS(=O)(=O)O	inactive	
CCCCCCCCCCCCCC=O		-9.48% [at 6.97 µM] (inactive)
CN1CCC(=C2c3ccccc3CC(=O)c3sccc32)CC1	inactive	
CCCN1CCCC[C@H]1C(=O)Nc1c(C)cccc1C	inactive	
CC(C)NCCCC1(C(N)=O)c2ccccc2-c2ccccc21	inactive	
CCCCC(CC)COC(=O)c1ccccc1O (stereo not given)	inactive	
CN1C(=O)N(C)C(O)C1O (stereo not given)	inactive	
C=COCC1CCC(CO)CC1 (stereo not given)	inactive	
COC(=O)CC(C)=O	inactive	
CC(=O)Nc1c(I)cc(I)c(C(=O)O)c1I	inactive	
Nc1ccccc1S(=O)(=O)O	inactive	
Oc1ccc(C2CNCCc3c2cc(O)c(O)c3Cl)cc1 (stereo not given)	inactive	
CC[N+](C)(C)c1cccc(O)c1	inactive	

SMILES	Potency	activity change, negative = cytotoxic
CCCCCSCCCCC	inactive	
CCN(CC)CCOCCOC(=O)C1(c2ccccc2)CCCC1	inactive	
C=CCCCCCCCCC=O	inactive	
NS(=O)(=O)c1cc(C(=O)NN2C[C@H]3[C@H]4CCC(C4)[C@H]3C2)ccc1Cl	inactive	
CC(=O)N(CC(O)CO)c1c(I)c(C(=O)NCCO)c(I)c(C(=O)NCC(O)CO)c1I (stereo not given)	inactive	
CCS(=O)(=O)c1ccc(OC)c(C(=O)OC)c1	inactive	
C[N+](C)(C)CCCCCC[N+](C)(C)C	inactive	
NCCc1cnc[nH]1	inactive	
N=C(N)c1ccc2cc(OC(=O)c3ccc(N=C(N)N)cc3)ccc2c1	inactive	
COc1c(N2C[C@@H]3CCCN[C@@H]3C2)c(F)cc2c(=O)c(C(=O)O)cn(C3CC3)c12	inactive	
C[C@H](NC(CCc1ccccc1)C(=O)O)C(=O)N1CCC[C@H]1C(=O)O (stereo not given in full)	inactive	
CC1(C)CO[C@@H](CC(=O)O)CN1	inactive	
COc1cc(C(=O)N2CCCCCCC2)cc(OC)c1OC	inactive	
CC(C)(O)C#CC(C)(C)O	inactive	
Cc1ccc(C#N)cc1	inactive	
COc1ccc2c(c1)c(CC(=O)OCC(=O)O)c(C)n2C(=O)c1ccc(Cl)cc1	inactive	
C=CCS(=O)(=O)O	inactive	
CCCCOCCOCCOCCCC	inactive	
CC1(C)C(O)C(C)(C)C1O (stereo not given)	inactive	
O=[N+]([O-])c1ccc(F)cc1F	inactive	
